# From the supplement of paper PMC12067093, “Discovery and optimisation of a covalent ligand for TRIM25 and its application to targeted protein ubiquitination” (Chemical Science, 2025)
# Targets with the largest changes are over-represented here; the source holds about 21,000 in all.
# Compound: CC1Cc2ccccc2N1C(=O)C1CCCN(C1)C(=O)CCl (mixture of isomers) [TRIM25 ligand 11 (diastereomer mixture)]
# Assay: probe-labelled cysteine peptide fold change vs DMSO (competition) (log2 fold change); higher = less target engagement (more negative = stronger competition)
# Conditions: 50 µM; THP-1; incubation time: 4 h
# 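Further: competitive chemoproteomic profiling in live THP-1 cells with an iodoacetamide desthiobiotin (IA-DTB) probe, comparing probe-labelled peptide intensities in compound-treated cells against DMSO-treated controls.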
# Chain of UniProt Q8IWV8 (Q8IWV8 whole entry, looked up): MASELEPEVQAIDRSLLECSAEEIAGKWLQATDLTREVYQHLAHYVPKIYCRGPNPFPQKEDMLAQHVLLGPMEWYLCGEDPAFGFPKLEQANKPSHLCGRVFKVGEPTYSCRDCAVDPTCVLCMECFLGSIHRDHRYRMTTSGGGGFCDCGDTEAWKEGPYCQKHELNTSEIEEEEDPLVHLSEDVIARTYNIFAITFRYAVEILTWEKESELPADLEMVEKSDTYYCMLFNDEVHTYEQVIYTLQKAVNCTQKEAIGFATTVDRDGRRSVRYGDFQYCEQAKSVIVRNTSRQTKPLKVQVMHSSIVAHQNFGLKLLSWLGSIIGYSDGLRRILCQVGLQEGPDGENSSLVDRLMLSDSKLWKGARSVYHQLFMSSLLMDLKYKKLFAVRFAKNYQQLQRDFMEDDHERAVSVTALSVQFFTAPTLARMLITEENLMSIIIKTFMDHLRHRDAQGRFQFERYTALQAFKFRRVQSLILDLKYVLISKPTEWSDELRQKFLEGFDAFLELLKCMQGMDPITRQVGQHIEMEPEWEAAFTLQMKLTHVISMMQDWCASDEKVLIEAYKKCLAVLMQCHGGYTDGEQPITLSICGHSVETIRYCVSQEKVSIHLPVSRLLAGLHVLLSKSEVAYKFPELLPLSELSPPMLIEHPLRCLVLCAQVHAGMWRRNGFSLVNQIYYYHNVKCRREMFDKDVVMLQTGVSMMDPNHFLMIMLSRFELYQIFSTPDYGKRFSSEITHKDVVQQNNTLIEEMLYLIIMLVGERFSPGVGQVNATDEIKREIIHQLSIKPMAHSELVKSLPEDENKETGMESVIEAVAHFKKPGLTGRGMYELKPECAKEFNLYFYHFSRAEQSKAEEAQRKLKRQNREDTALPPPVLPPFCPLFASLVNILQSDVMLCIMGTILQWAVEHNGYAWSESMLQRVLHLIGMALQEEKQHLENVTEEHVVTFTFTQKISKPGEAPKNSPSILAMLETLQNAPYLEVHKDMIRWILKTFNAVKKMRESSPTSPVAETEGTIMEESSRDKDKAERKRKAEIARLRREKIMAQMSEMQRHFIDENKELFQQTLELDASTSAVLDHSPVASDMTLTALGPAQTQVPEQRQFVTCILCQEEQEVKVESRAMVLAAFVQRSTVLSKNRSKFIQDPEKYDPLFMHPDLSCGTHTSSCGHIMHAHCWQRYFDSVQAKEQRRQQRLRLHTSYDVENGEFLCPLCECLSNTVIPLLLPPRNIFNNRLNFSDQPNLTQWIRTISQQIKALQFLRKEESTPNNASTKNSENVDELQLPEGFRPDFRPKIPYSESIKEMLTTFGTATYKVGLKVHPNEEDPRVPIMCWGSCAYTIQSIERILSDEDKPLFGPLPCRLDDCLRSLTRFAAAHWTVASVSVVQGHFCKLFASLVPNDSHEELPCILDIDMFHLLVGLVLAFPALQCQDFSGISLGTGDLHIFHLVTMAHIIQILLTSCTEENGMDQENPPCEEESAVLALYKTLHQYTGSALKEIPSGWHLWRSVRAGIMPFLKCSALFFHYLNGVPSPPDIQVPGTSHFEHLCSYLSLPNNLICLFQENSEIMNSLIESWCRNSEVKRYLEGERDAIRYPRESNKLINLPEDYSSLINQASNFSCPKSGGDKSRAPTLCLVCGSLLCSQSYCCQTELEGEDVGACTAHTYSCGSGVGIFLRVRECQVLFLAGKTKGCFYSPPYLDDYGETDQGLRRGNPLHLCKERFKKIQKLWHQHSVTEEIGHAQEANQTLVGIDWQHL
# Chain of UniProt Q9Y3C8 (Q9Y3C8 whole entry, looked up): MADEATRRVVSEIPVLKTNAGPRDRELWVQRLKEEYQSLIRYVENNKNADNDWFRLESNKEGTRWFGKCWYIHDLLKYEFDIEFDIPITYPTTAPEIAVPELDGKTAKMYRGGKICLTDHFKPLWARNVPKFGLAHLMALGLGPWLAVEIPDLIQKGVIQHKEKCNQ
# Chain of UniProt Q13107 (Q13107 whole entry, looked up): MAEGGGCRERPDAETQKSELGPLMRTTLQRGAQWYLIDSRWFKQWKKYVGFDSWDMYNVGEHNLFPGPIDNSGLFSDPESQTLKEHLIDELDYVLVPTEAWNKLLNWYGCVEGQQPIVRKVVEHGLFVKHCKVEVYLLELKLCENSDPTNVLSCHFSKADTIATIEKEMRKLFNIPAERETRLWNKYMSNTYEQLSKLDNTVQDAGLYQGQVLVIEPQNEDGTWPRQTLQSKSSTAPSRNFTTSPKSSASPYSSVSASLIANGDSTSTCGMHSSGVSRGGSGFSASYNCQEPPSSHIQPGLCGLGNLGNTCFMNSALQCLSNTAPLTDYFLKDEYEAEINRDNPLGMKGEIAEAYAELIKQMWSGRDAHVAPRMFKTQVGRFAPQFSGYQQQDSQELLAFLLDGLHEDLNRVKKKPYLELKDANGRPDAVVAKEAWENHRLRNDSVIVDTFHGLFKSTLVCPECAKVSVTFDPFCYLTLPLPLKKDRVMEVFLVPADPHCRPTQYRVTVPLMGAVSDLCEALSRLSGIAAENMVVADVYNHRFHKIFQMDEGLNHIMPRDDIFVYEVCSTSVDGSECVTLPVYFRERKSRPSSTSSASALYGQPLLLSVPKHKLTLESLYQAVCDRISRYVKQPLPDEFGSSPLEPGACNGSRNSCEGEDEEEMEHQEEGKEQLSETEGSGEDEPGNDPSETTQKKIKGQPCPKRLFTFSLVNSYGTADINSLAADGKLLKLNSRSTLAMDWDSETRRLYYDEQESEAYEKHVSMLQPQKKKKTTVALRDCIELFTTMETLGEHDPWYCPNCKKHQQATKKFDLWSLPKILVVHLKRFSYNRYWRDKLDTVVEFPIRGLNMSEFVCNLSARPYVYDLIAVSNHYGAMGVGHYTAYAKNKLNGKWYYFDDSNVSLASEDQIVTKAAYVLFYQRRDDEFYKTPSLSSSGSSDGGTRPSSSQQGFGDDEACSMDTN
# Chain of UniProt Q9H0U9 (Q9H0U9 whole entry): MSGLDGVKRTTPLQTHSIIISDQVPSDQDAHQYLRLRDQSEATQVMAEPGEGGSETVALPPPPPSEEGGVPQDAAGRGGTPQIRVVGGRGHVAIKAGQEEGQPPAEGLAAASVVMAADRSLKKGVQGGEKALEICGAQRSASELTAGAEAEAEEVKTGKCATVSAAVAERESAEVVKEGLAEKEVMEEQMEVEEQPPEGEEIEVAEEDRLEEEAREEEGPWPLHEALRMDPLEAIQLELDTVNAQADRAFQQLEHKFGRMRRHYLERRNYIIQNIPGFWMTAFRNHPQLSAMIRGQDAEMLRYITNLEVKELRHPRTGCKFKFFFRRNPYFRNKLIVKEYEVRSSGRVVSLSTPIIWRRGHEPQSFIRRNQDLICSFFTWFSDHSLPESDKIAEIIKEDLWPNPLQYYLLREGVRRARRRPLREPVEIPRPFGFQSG
# Chain of UniProt Q3KQV9 (Q3KQV9 whole entry, looked up): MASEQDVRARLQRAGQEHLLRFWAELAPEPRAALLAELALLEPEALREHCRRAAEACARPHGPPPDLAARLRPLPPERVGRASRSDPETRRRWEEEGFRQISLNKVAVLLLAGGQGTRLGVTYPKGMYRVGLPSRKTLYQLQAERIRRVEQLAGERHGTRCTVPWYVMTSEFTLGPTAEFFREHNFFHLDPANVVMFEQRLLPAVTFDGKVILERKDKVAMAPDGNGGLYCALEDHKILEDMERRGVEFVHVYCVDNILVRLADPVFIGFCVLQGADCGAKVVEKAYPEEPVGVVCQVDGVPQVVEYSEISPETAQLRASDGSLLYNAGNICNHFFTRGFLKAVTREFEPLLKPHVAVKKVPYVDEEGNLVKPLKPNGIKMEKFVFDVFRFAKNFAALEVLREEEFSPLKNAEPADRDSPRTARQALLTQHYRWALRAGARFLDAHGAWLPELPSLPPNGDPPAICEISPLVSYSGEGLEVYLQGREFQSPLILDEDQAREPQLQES
# Chain of UniProt Q7Z5K2 (Q7Z5K2 whole entry, looked up): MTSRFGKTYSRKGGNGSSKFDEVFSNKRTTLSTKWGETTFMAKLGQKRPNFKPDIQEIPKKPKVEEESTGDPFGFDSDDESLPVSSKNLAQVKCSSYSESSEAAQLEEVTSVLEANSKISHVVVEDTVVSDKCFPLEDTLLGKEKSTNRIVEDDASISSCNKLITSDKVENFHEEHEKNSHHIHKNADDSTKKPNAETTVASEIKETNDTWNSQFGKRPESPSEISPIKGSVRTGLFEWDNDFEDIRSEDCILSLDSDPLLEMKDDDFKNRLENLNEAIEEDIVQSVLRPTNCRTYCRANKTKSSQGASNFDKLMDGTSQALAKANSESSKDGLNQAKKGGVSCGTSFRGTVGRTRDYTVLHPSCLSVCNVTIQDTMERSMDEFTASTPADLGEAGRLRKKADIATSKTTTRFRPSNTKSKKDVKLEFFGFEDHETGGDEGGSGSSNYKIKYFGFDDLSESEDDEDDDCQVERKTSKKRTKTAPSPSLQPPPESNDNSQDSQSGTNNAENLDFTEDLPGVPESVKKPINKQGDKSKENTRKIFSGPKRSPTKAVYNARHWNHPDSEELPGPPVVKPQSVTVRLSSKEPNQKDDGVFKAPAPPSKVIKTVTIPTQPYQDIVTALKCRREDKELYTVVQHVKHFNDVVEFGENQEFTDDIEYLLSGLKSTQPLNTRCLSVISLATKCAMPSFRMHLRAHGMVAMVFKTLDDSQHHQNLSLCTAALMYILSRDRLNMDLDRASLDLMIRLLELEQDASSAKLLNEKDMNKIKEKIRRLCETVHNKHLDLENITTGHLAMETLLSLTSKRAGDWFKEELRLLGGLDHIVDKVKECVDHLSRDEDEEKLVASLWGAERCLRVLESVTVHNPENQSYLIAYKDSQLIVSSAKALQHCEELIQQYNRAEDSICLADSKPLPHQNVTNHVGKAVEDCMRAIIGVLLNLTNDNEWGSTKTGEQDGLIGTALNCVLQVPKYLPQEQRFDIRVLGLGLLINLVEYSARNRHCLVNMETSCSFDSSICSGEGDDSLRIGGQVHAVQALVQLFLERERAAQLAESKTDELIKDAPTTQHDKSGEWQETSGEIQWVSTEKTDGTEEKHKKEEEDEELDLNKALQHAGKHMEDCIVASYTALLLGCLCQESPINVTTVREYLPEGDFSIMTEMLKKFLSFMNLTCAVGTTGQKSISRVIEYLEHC
row,Target,probe-labelled cysteine peptide fold change
1,UBA1_P22314_234_DNPGVVTCLDEAR (UniProt P22314),-0.108
2,WDR12_Q9GZL7_185_ALHCCR (UniProt Q9GZL7),0.103
3,UGP2_Q16851_123_LNGGLGTSMGCK (UniProt Q16851),-0.138
4,TRMT1_Q9NXH9_376_FSAACGPPVTPECEHCGQR (UniProt Q9NXH9),0.015
5,UAP1L1_Q3KQV9_271+278_LADPVFIGFCVLQGADCGAK (UniProt Q3KQV9),0.0877
6,WDFY4_Q6ZS81_835_QWPDLEERMDEGDAAIMHPGVVCIMVR (UniProt Q6ZS81),-0.333
7,XPC_Q01831_514_MCSDGEK (UniProt Q01831),-0.0661
8,WDFY1_Q8IWB7_189_LEQNTCSVITTLK (UniProt Q8IWB7),0.551
9,WDR44_Q5JSH3_642_ECLCCFQHIDFVTAIAFHPR (UniProt Q5JSH3),0.281
10,WDR91_A4D1P6_246_LGDSELAMVCSQR (UniProt A4D1P6),-0.273
11,TTC21B_Q7Z4L5_72_QDVSLCSLLALIYAHK (UniProt Q7Z4L5),0.138
12,UBR4_Q5T4S7_4146_QAACTIVEALATIPSR (UniProt Q5T4S7),-0.0346
13,WDR7_Q9Y4E6_326_ELLICPPVTR (UniProt Q9Y4E6),0.185
14,VRK3_Q8IV63_128_TSCSPQK (UniProt Q8IV63),-0.142
15,UFC1_Q9Y3C8_116_ICLTDHFKPLWAR (UniProt Q9Y3C8),-0.68
16,TRMT1_Q9NXH9_351_QALVFQCVGCGAFHLQR (UniProt Q9NXH9),0.318
17,TYW1B_Q6NUM6_581_ELVDLIPEYEIACEHEHSNCLLIAHR (UniProt Q6NUM6),0.256
18,UBR7_Q8N806_374_VQQVELICEYNDLK (UniProt Q8N806),0.0769
19,TTC27_Q6P3X3_374_NNPVHTLTEVELLAFTSCLLSQPK (UniProt Q6P3X3),0.421
20,UBE2E1_P51965_131_IYHCNINSQGVICLDILK (UniProt P51965),0.188

row,Target,probe-labelled cysteine peptide fold change
1,URB1_O60287_315_ELVHNFLMDLCCSLK (UniProt O60287),-0.0236
2,TXNRD1_Q16881_625_QLDSTIGIHPVCAEVFTTLSVTK (UniProt Q16881),0.194
3,UBR2_Q8IWV8_1360_ILSDEDKPLFGPLPCR (UniProt Q8IWV8),-0.289
4,USP19_O94966_1017_LEDKGDTPLELGDDCSLALVWR (UniProt O94966),-0.0111
5,WDR11_Q9BZH6_411_NSSSGVSPLYSPVSFCGIPVGVLQNK (UniProt Q9BZH6),-0.0348
6,WAPL_Q7Z5K2_891_ALQHCEELIQQYNR (UniProt Q7Z5K2),0.496
7,TTC30B_Q8N4P2_619_DSVIQECVQFLEHCELHGR (UniProt Q8N4P2),0.655
8,VPS13B_Q7Z7G8_3937_VACDVEVDGVR (UniProt Q7Z7G8),-0.592
9,UNK_Q9C0B0_299+308_CNDMQQSGSCPR (UniProt Q9C0B0),-0.132
10,VCPIP1_Q96JH7_219_SQECLIPVHVDGDGHCLVHAVSR (UniProt Q96JH7),-1.68
11,TXNIP_Q9H3M7_49_ILACGVAK (UniProt Q9H3M7),0.565
12,UBAP1_Q9NZ09_243_ATLDFKPLHKPNGFITLPQLGNCEK (UniProt Q9NZ09),-0.382
13,TTF2_Q9UNY4_50_ATDIPVSHCLLHEDFVVELQGLLLPQDK (UniProt Q9UNY4),0.271
14,USP34_Q70CQ2_2033_CQVADMK (UniProt Q70CQ2),0.0671
15,USP4_Q13107_7_AEGGGCR (UniProt Q13107),0.609
16,UBR5_O95071_1382+1386_LDCFTHCLIVK (UniProt O95071),0.564
17,TUBG1_P23258_316_QTNHCYIAILNIIQGEVDPTQVHK<|>TUBG2_Q9NRH3_316_QTNHCYIAILNIIQGEVDPTQVHK (UniProt Q9NRH3+P23258),-0.013
18,VPS37A_Q8NEZ2_375_TICHCR (UniProt Q8NEZ2),0.772
19,TSPYL1_Q9H0U9_375_NQDLICSFFTWFSDHSLPESDK (UniProt Q9H0U9),0.39
20,URB2_Q14146_1380_LHNVLFSILQCHPK (UniProt Q14146),0.859
